Results on 38 molecules are retold here after PubChem BioAssay (EPA / NIEHS).

The structures appear in SMILES notation. Results filed as inconclusive are left out. Activity calls are given as the source filed them. How the source made its calls: active means hit-call score of the fitted dose curve at least 0.9, where 1 is the maximum; inactive means score below 0.9.

Read-out in this test: Cytochrome P450 2C9 (Homo sapiens) (UniProt P11712)
The test can be described thus: CLD_CYP2C9_48hr: CellzDirect (CLD) Gene Expression Assay for xenobiotic metabolism (CYP2C9) at 48 hours (AID 2283701). As for the experimental part: CLD_48hr is a cell-based, multiplexed-readout assay that uses hepatocyte, a human liver primary cell, with measurements taken at 48 hours after chemical dosing in a 96-well plate.CLD_CYP2C9_48hr is one of 16 assay component(s) measured or calculated from the CLD_48hr assay. It is designed to make measurements of mRNA induction, a form of inducible reporter, as detected with chemiluminescence signals by Quantitative Nuclease Protection Assay (qNPA) technology.Data from the assay component CLD_CYP2C9_48hr was analyzed at the endpoint, CLD_CYP2C9_48hr, in the positive analysis fitting direction relative to DMSO as the negative control and baseline of activity. Using a type of inducible reporter, gain-of-signal activity can be used to understand changes in the reporter gene as they relate to the gene CYP2C9. Furthermore, this assay endpoint can be referred to as a primary readout. To generalize the intended target to other relatable targets, this assay endpoint is annotated to the cyp intended target family, where subfamily is xenobiotic metabolism.
Human hepatocyte cultures were treated daily for two consecutive days with fresh dosing solutions containing appropriate concentrations of the 320 ToxCast chemicals (chemical identities were blinded to CellzDirect and other ToxCast collaborators), vehicle control (0.2% DMSO), and positive control inducers as summarized in Table 1. Due to the large number of treatment groups and chemicals examined, the ToxCast chemicals were divided into two groups (spanning two independent cultures of hepatocytes from separate donor preparations (Hu778: ToxCast plates 1 and 2; Hu776: ToxCast plates 3 and 4). Each preparation of human hepatocyte cultures was treated with respective vehicle control, medium only control, set of six positive controls/reference chemicals for the five hepatic receptor pathways, and a subset of eight of the ToxCast chemicals (indoxacarb, pyrithiobac-sodium, norflurazon, cyhalofop-butyl, methomyl, thiram, acetochlor, and propiconazole). These replicate data, coupled with internal replicates designed within the blinded ToxCast chemical library, provided additional data to evaluate interindividual differences between hepatocyte preparations and their potential impact on chemical profiles.Cell morphology and integrity were evaluated using phase-contrast microscopy as an indicator of hepatocyte cell health (Tyson & Green, 1987). Cultures for each treatment group (i.e., media, vehicle [0.2% DMSO], positive control inducers [multiple concentrations], and the ToxCast chemicals [multiple concentrations]) were observed and cell morphology was assessed relative to vehicle control cultures at each harvest time point (0, 6, 24, or 48 h). […] Images were evaluated at the conclusion of the study to assess changes in cell integrity and account for the effects of chemical exposure on uncharacteristic changes in concentration-dependent gene expression profiles. The results from these determinations of apparent cytotoxicity were annotated (yes/no) alongside the corresponding qNPA data for reference.At the conclusion of each treatment period, hepatocyte cultures (96-well) were washed with 1 volume of HBSS, lysed by addition of 25 ul ArrayPlate lysis buffer (HTG, Tucson, AZ), and 70 ul/well of Denaturation Oil, denatured by incubation at 95C for 10 min, and frozen at approximately -70C until analysis by nuclease protection assay (qNPA) (Roberts et al., 2007). For qNPA analysis, cell lysates were thawed at 50C for approximately 30 min, qNPA probes were added, and samples were incubated at 95C for 10 min to begin the detection process by denaturing the target RNA, dissociating the duplexes and secondary structure hybridization. At the conclusion of the hybridization period, S1 nuclease reagent was added to each sample to digest all nonprotected nucleotides at 50C for 60-90 min. […]
On to `OC(c1ccc(Cl)cc1)(c1ccc(Cl)cc1)C(Cl)(Cl)Cl`, for which the result was inactive.
As for `CC1(C)C(C=C(Cl)Cl)C1C(=O)OC(C#N)c1cccc(Oc2ccccc2)c1` (stereo not drawn), the molecule was called inactive.
With `CC1(C)C(C(=O)OC(C#N)c2cccc(Oc3ccccc3)c2)C1(C)C` (stereo not drawn) the entry was “inactive”.
In the case of `COC(=O)NC(=S)Nc1ccccc1NC(=S)NC(=O)OC`, the result was inactive.
Next, `CCNP(=S)(OC)O/C(C)=C/C(=O)OC(C)C` (stereo not drawn): “inactive”; `Cc1cnc(C2=NC(C)(C(C)C)C(=O)N2)c(C(=O)O)c1` (stereo not drawn): “inactive”.
For `CCCC(=NOCC)C1=C(O)CC(CC(C)SCC)CC1=O` (stereo not drawn), the result was inactive.
With `O=c1n(Cl)c(=O)n(Cl)c(=O)n1Cl` the entry was “inactive”; with `CCCN(CC)CC1COC2(CCC(C(C)(C)C)CC2)O1` (stereo not drawn), “inactive”.
Consider `COP(=S)(OC)SCn1nnc2ccccc2c1=O`, for which the molecule was called inactive.
With `CC(C)Oc1cccc(NC(=O)c2ccccc2C(F)(F)F)c1` the entry was “inactive”; with `N#CN=C1SCCN1Cc1ccc(Cl)nc1`, “inactive”; with `CCOP(=S)(OCC)Oc1nc(Cl)n(C(C)C)n1`, “inactive”.
Next, `COP(=O)(OC)O/C(C)=C/C(=O)N(C)C`: “inactive”; `Clc1cccc(C(Cl)(Cl)Cl)n1`: “inactive”; `COCC(=O)N(c1c(C)cccc1C)C(C)C(=O)OC` (stereo not drawn): “inactive”.
For the molecule `Cc1cc(C)nc(Nc2ccccc2)n1`, the result was inactive.
With `COc1cc(OC)nc(NC(=O)NS(=O)(=O)c2ncccc2OCC(F)(F)F)n1` the entry was “inactive”; with `CO/N=C(/C1=NOCCO1)c1ccccc1Oc1ncnc(Oc2ccccc2Cl)c1F`, “inactive”.
Next, `CCCCC(O)(Cn1cncn1)c1ccc(Cl)cc1Cl` (stereo not drawn): “inactive”; `CCN(CC)C(=O)C(C)Oc1cccc2ccccc12` (stereo not drawn): “inactive”.
Next, `CCCCC(C#N)(Cn1cncn1)c1ccc(Cl)cc1` (stereo not drawn): “inactive”.
On to `N#Cc1c(Cl)cccc1Cl`, for which the outcome was inactive.
Regarding `COC(=O)c1c(C(F)F)nc(C(F)(F)F)c(C2=NCCS2)c1CC(C)C`, the outcome was inactive.
With `C=CCOC(=O)C(C)(C)OC(=O)c1cc(-n2c(=O)cc(C(F)(F)F)n(C)c2=O)ccc1Cl` the entry was “inactive”; with `CSC(=O)c1c(C(F)F)nc(C(F)(F)F)c(C(=O)SC)c1CC(C)C`, “inactive”; with `Nc1c(Cl)c(F)nc(OCC(=O)O)c1Cl`, “inactive”.
For the molecule `Cc1nc(N(C)C)nc(OC(=O)N(C)C)c1C`, the molecule was classed as inactive.
Next, `COC(=O)NS(=O)(=O)c1ccc(N)cc1`: “inactive”; `CC1(C)CCC(=Cc2ccc(Cl)cc2)C1(O)Cn1cncn1` (stereo not drawn): “inactive”; `CS(=O)(=O)c1ccc(C(=O)C2C(=O)CCCC2=O)c([N+](=O)[O-])c1`: “inactive”.
`Cc1c(COC(=O)[C@@H]2[C@H](/C=C(\Cl)C(F)(F)F)C2(C)C)cccc1-c1ccccc1`: the outcome was inactive.
For `CCOP(=O)(OCC)Oc1nc(Cl)c(Cl)cc1Cl`, the molecule was classed as inactive.
Next, `CC(C)N1C(=O)N(c2ccccc2)CSC1=NC(C)(C)C`: “inactive”; `CC1(C)CON(Cc2ccccc2Cl)C1=O`: “inactive”.
Next, `CCOc1cc(C(C)(C)C)ccc1C1COC(c2c(F)cccc2F)=N1` (stereo not drawn): “inactive”; `CCOc1nc(C(Cl)(Cl)Cl)ns1`: “inactive”.
Regarding `CCOc1nc(F)cc2nc(S(=O)(=O)Nc3c(Cl)cccc3Cl)nn12`, the outcome was inactive.
